# Screens (PubChem BioAssay)
# Most compounds without a hit are left out; they make up all but 8.1% or so of the library.
# KB-V1 MDR tox: kills drug-selected multidrug resistant KB-V1 cells. KB-V1 MDR cells viability, CellTiter-Glo, 72 h. Potency, µM (titrated, usually from 46.1 µM), usual class: cytotoxic. actives 3.4% (n = 400,000); further: on the % scale 0 is the no-effect control and ±100 the full control effect; nearly all actives have a fitted effect of over 60% in size
#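 Following 72 h at 37 degrees C with compound, KB-V1 cell viability was read by CellTiter-Glo luminescence, medium being phenol-red-free DMEM plus 10% FBS; concentration-response parameters came from normalized, curve-fitted qHTS data.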
# SW480 rerep: induces DNA re-replication in SW480 colon adenocarcinoma cells; Potency, µM (top dose mostly 46.1 µM), without a hit: at the highest dose re-replication activation, hits mostly activators; SW480 DNA re-replication, Hoechst DNA content imaging, 48 h; actives 1.8% (n = 340,000); further: % of control where 0% means no effect; nearly all actives have a fitted effect of over 55% in size
#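 SW480 cells exposed to compounds for 48 hr at 37 C, 5% CO2, then Hoechst-stained 40 min. Nuclear DNA content imaged by fluorescence scanning (405 nm excitation, 500-530 nm emission); re-replication scored as increased high-intensity nuclei.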
# KB-3-1 cytotox: kills parental KB-3-1 adenocarcinoma cells; actives 1.4% (n = 400,000); Potency, µM (top dose mostly 46.1 µM), hits mostly cytotoxic; KB-3-1 viability, CellTiter-Glo ATP luminescence, 72 h; further: on the % scale 0 is the no-effect control and ±100 the full control effect; nearly all actives have a fitted effect of over 60% in size
#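 Here the drug-naive KB-3-1 line serves as comparator for MDR sub-line selectivity; cells received compound titrations, 72 h at 37 °C, then CellTiter-Glo readout.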
# ELG1 DNA repair: inhibitors of ELG1-dependent DNA repair in HEK293T cells; actives 2.3% (n = 330,000); Potency, µM (series often up to 46.1 µM), for the others: top-dose activity change, negative = inhibition, hits mostly inhibitors; AID 504467; HEK293T ELG1-luciferase reporter, luminescence, 16 h; DNA damage induced by 5-fluorouridine; further: on the % scale 0 is the no-effect control and ±100 the full control effect; nearly all actives have a fitted effect of over 55% in size
#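 In this reporter screen, reduction of luminescence relative to DMSO vehicle indicated activity. Compounds and 5-fluorouridine were added together to 2,000 cells per well, incubated for 16 hr at 37 °C, then developed with ONE-Glo.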
# MCF10A rerep: DNA re-replication induction in MCF 10a cells; MCF 10A DNA re-replication, Hoechst nuclear intensity, 48 h; AID 624296; Potency, µM (highest dose often 46.1 µM), inactives show at the highest dose activity, positive = re-replication, most hits filed as activators; actives 2.9% (n = 350,000); further: % of control where 0% means no effect; nearly all actives have a fitted effect of over 50% in size
# * hit, by the source's call; i = inactive; ? = inconclusive; . = not tested or not shown; [ ] = another dose, or the depositor's remark. The call rests on the fitted dose curve; in most records, active means well fitted curve in the direction sought with a large enough effect; inconclusive means small, poorly fitted or top-dose-only effect, or another doubt; inactive means no such curve, though single readings can be large; an effect the other way counts as inactive or inconclusive. Potency means the concentration at half of the fitted maximal effect.
SMILES,KB-V1 MDR tox,SW480 rerep,KB-3-1 cytotox,ELG1 DNA repair,MCF10A rerep
C=CCc1cc(C)ccc1OCCOCCN1CCN(C)CC1,i,2%,i,3%,18%
N#Cc1nc(-c2ccc(OCc3ccccc3Cl)cc2)oc1NCCCn1ccnc1,.,.,.,17%,.
CCCN(CCC)CCCNC(=O)Cn1ncc2c3ccccc3n(Cc3ccccc3F)c2c1=O,i,.,i,.,.
CC(=O)Nc1ccc(C(=O)OCC(=O)N2CCC(Cc3ccccc3)CC2)cc1,i,-4%,i,6.5µM*,0%
Cc1ccc(S(=O)(=O)N2CCC(C(=O)Nc3ncccc3O)CC2)cc1,i,5%,i,6%,25%
N=c1sccn1CC(=O)Nc1cc(S(=O)(=O)N2CCCCC2)ccc1Cl,i,5%,i,12%,-6%
On1c2c(c3c4nonc4ccc31)CCCC2,.,.,.,13µM*,.
COc1ccc(NC(=O)CN2CCN(S(=O)(=O)c3ccc(Cl)cc3)CC2)cc1,16µM*,9%,i,0%,8%
CCN1CCC2(CC1)Oc1c(OC)cccc1C1CC(c3cccnc3)=NN12 (stereo unspecified),i,-3%,?,3%,-2%
Cc1ccc(CNc2ccc(-c3nc(C(C)C)no3)cc2[N+](=O)[O-])cc1,i,.,i,.,.
O=C(CCNS(=O)(=O)c1cccs1)N1CCN(c2cccc(C(F)(F)F)c2)CC1,16µM*,-2%,i,-7%,4%
COC(=O)c1nn(-c2ccc(OC)cc2)c(=O)cc1NN,?,0%,i,6%,10%
N#Cc1ccc(-c2c(-c3ccccc3)ncc3cc(F)ccc23)cc1,i,-60%[9.22 µM],i,?,?
Cc1ccc(NC(=O)Cn2c(=O)oc3cc(S(=O)(=O)N4CCC(C)CC4)ccc32)cc1C,?,?,?,?,21µM*
CN(C)S(=O)(=O)c1ccc(NC(=O)Cn2nc(-c3ccc4c(c3)OCCO4)ccc2=O)cc1,?,18µM*,?,.,70%
Cc1ccc(C(=O)Nc2ccc(S(=O)(=O)N3CCCC3)cc2)cc1,?,3%,i,10%,-27%
Cc1ccc(-n2cc(CN3CCN(Cc4nccn4C)CC3)c(-c3ccc(F)cc3)n2)cc1,i,4%,i,?,7%
Cc1ccc(S(=O)(=O)N2CCN(CN3C(=O)CC4(CCCC4)C3=O)CC2)cc1,i,-17%,i,-1%,8%
O=C(CSc1nnc2sc3ccccc3n12)N1CCN(c2ccccc2)CC1,8.2µM*,-3%,i,?,1%
COC(=O)[C@@]12C[C@@H](CC(=O)NCc3cccc4ccccc34)C(=O)N(Cc3ccc4c(c3)OCO4)C1=CCC(C)(C)C2,23µM*,.,?,.,.
COc1ccccc1CNS(=O)(=O)c1cc(C(=O)N(C)Cc2cccnc2)c(Cl)cc1Cl,5.2µM*,12%,?,.,4%
CCCCNC(=O)C(CC)Sc1nc2ccccc2c(=O)n1CCc1ccc(OC)c(OC)c1 (stereo unspecified),i,.,i,.,.
FC(F)(F)c1cccc(NC(=S)NCc2ccc(Cl)cc2)c1,?,7%,?,?,18µM*
COc1ccc(C(=O)NC2CCCCCCC2)cc1OC,?,-1%,?,.,3%
COc1cccc(-c2cc(C(=O)Nc3cnn(Cc4ccc(Cl)cc4Cl)c3)no2)c1,i,.,i,.,.
SMILES,KB-V1 MDR tox,SW480 rerep,KB-3-1 cytotox,ELG1 DNA repair,MCF10A rerep
Cc1cc(C)nc(N/C(=N\S(=O)(=O)Cc2ccccc2)Nc2ccccc2Br)n1,?,?,i,?,4.1µM*
Cc1c(C(=O)NCc2ccc(F)cc2)sc(=O)n1Cc1ccc(C(=O)c2ccccc2)cc1,10µM*,.,?,.,.
Cc1c(C(=O)NCc2cccnc2)oc2ccc(S(=O)(=O)N3CCCCC3)cc12,?,4%,?,5.8µM*,-2%
C/C(CCN1CCc2nc(-c3ccccc3)c(-c3ccccc3)cc2C1)=N\O[C@@H](C)c1cn([C@H](CO)Cc2ccccc2)nn1,.,?,.,21µM*,?
N/C(Cc1ccc([N+](=O)[O-])cc1)=N\OC(=O)c1cccc(Br)c1,i,12µM*,i,14%,?
CCc1ccc(CNC(=O)C2CCCN(c3nnc(C)c4c(C)n(-c5ccccc5)nc34)C2)cc1 (stereo unspecified),?,-4%,i,21µM*,7%
Cc1ccc(CN2CC(C(=O)Nc3ccncc3)CC2=O)cc1 (stereo unspecified),?,-4%,i,0%,-7%
O=C(Nc1ccc2c(c1)OCCO2)C1C(c2ccccc2)=Nc2ccccc2N1C(=O)c1cccnc1 (stereo unspecified),i,.,i,.,.
CC(=O)N1CCN(c2ccc(NC(=O)COc3ccc(Cl)cc3Cl)cc2)CC1,?,2%,i,9.2µM*,23%
Cc1ccc(-c2nc3c(c(=O)c4ccccc4n3C)c(=O)n2Cc2ccco2)cc1,i,18µM*,i,-21%,2%
Cc1ccc(NC(CNS(=O)(=O)c2ccc(Cl)cc2)c2ccccc2)cc1 (stereo unspecified),?,5%,?,43%,?
COc1ccc(S(=O)(=O)NCC(c2ccc(N(C)C)cc2)N2CCCC2)cc1F (stereo unspecified),i,.,i,.,.
COc1ccc(Cl)cc1NC(=O)CNC(c1ccccc1)c1ccccc1,15µM*,?,?,-18%,?
N#CCC(=O)Nc1ccc(C(=O)OC(C(=O)Nc2cc(C(F)(F)F)ccc2Cl)c2ccccc2)cc1 (stereo unspecified),15µM*,?,?,-22%,?
CN(Cc1nc2ccccc2c(=O)[nH]1)C(=O)c1cccc(S(=O)(=O)N2CCCC2)c1,?,-6%,i,-1%,17%
O=c1c2ccccc2cnn1Cc1ccc(Cl)c(Cl)c1,?,5%,i,8%,1%
COc1ccccc1CC(=O)Nc1cc(OC)c(NC(=O)c2ccccc2)cc1OC,i,3%,i,16µM*,2%
O=[N+]([O-])c1cncc([N+](=O)[O-])c1Nc1cccc(O)c1,23µM*,?,?,?,29%
COCCn1c(C)cc(C(=O)COc2nc3ccccc3nc2C)c1C,?,3%,i,23µM*,23%
CP(C)(=O)CCP(=O)(c1ccccc1)c1ccccc1,i,-2%,i,-2%,-13%
COc1ccccc1-c1ccc(/C=C2\C=CC(=O)O2)o1,i,?,i,?,21µM*
CC(=O)c1ccccc1OCC(O)CN1CCN(CCN2C(=O)c3cccc4cccc(c34)C2=O)CC1 (stereo unspecified),i,?,i,?,?
Cc1nn(-c2ccccc2)c(C)c1C(=O)OCC(=O)NC12CC3CC(CC(C3)C1)C2,i,-2%,?,21µM*,?
